Hits are enriched below; roughly 3.1% of the tested compounds scored in any of these assays.
TR SRC2 fluor cs: Total Fluorescence Counterscreen for Inhibitors of the Interaction of Thyroid Hormone Receptor and Steroid Receptor Coregulator 2; Potency, µM (series often up to 106 µM); TRb/SRC2 Texas Red total fluorescence interference; hit rate 0.29% among 280,000; AID 1479, 2009; active = well fitted curve in either direction with a large enough effect; inconclusive = small, poorly fitted or top-dose-only effect
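Human TRβ ligand-binding domain (0.6 uM) and Texas Red SRC2 peptide (20 nM) in Tris buffer with 1 uM T3 and 5% DMSO were incubated with pinned compound for 5 hr at ambient temperature. Total fluorescence was computed as S + 2P (555/632 nm).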
Tau fibril ThT: qHTS for Inhibitors of Tau Fibril Formation, Thioflavin T Binding; Microtubule-associated protein tau (Homo sapiens), P10636; recombinant tau K18 P301L, heparin-induced fibrillization, ThT fluorescence; Potency, µM (doses to about 57.4 µM), most hits filed as inhibitors; hit rate 2.1% among 270,000; AID 1460, 2008; also: nearly all actives have a fitted effect of over 55% in size
Target sequence (P10636 561-689 P618L limits assumed): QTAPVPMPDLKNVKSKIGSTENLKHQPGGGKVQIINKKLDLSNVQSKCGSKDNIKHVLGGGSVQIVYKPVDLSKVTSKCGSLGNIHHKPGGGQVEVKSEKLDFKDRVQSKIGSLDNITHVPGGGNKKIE
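Recombinant human tau K18 fragment […] carrying P301L, 15 uM unlabeled plus 0.24 uM Alexa 594-labeled, was fibrillized with 20 uM heparin in 100 mM sodium acetate pH 7 for 6 hr at 37 C; 30 uM ThT fluorescence read after 1 hr.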
Tau fluor cs: Counterscreen qHTS for Inhibitors of Tau Fibril Formation, Fluorescence Polarization; Potency, µM (highest dose often 57.7 µM); tau K18 P301L Alexa594 fluorescence, heparin fibrillization; hit rate 0.93% among 280,000; also: nearly all actives have a fitted effect of over 55% in size
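Human tau K18 P301L (15 uM unlabeled, 0.24 uM Alexa 594-labeled) in 100 mM sodium acetate pH 7 with 20 uM heparin, 6 hr at 37 C. ThT 30 uM added, 1 hr ambient; Alexa 594 FP and total fluorescence read at 555/632 nm.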
TRb SRC2 PPI: qHTS for Inhibitors of the Interaction of Thyroid Hormone Receptor and Steroid Receptor Coregulator 2; Thyroid hormone receptor beta (Homo sapiens), P10828; TRbeta-SRC2 peptide binding, fluorescence polarization; receptor liganded with 1 µM T3; Potency, µM (doses to about 106 µM), most hits filed as inhibitors; hit rate 0.065% among 280,000; also: nearly all actives have a fitted effect of over 50% in size
Target sequence (P10828 whole entry, looked up): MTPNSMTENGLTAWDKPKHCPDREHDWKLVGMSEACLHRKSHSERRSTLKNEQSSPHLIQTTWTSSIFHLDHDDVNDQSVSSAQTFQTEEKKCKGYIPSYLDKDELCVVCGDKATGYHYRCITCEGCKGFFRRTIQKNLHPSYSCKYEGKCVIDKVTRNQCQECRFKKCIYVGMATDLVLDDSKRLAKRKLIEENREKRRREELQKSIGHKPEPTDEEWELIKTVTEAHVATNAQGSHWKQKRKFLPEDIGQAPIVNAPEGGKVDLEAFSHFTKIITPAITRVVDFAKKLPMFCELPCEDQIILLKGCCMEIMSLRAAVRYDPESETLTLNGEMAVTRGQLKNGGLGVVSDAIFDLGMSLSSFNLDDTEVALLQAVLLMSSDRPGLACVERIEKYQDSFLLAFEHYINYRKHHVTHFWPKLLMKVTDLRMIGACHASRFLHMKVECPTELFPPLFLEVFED
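Read-out is fluorescence polarization (555 nm excitation, 632 nm emission) of a Texas Red SRC2 coactivator peptide; loss of signal reflects blocked binding to human TRb ligand-binding domain in the presence of 1 uM T3.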
Tau FP inhib: qHTS for Inhibitors of Tau Fibril Formation, Fluorescence Polarization; K18 P301L tau heparin fibrillization, Alexa594 FP, 6 h; Potency, µM (titrated, usually from 57.7 µM), usual class: inhibitors; hit rate 0.39% among 280,000; also: nearly all actives have a fitted effect of over 55% in size
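Read-out: fluorescence polarization of Alexa 594-labeled tau (0.24 uM), 555 nm excitation, 632 nm emission. Mixtures held 15 uM unlabeled K18 P301L, compound and 20 uM heparin, pH 7 acetate buffer, incubated 6 hr at 37 C.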
A number is an active result; – = inactive; ? = inconclusive; · = not tested or not shown; [ ] = dose if it differs, or a comment. Unless noted, calls follow the shape of the dose curve; as a rule, active = well fitted curve in the direction sought with a large enough effect; inconclusive = small, poorly fitted or top-dose-only effect, or another doubt; inactive = no such curve, though single readings can be large; an effect the other way counts as inactive or inconclusive.

SMILES	TR SRC2 fluor cs	Tau fibril ThT	Tau fluor cs	TRb SRC2 PPI	Tau FP inhib
O=C1/C(=C\c2ccco2)SC(=S)N1c1ccccc1	?	25µM	?	–	?
COc1ccccc1Nc1nc(-c2sc(NC(=O)c3ccc([N+](=O)[O-])cc3)nc2C)cs1	–	3.55µM	10µM[quencher]	–	?
COc1ccccc1CNc1nc(-c2ccco2)nn1S(=O)(=O)c1ccc2ccccc2c1	1122µM[quencher]	–	–	–	?
CCCN(CCC)C(=O)CSc1nnc2cc(C)c3cc(C)cc(C)c3n12	–	–	–	–	–
C=CC[C@@H]1C=C[C@@H](O/N=C\c2ccc(C(=O)N3[C@H](c4ccc(C)cc4)[C@@H](C)CC[C@H]3C(=O)OC)cc2)[C@@H](CO)O1	–[11.2 µM]	–[11.5 µM]	–[11.6 µM]	–[11.2 µM]	–[11.6 µM]
COc1ccc(CNc2nc(-c3ccco3)nn2S(=O)(=O)c2ccc3ccccc3c2)cc1OC	–	–	?	–	?
CCOc1ccccc1-c1nnc2n1N=C(c1ccc(OC)cc1)CS2	–	·	·	–	·
COc1ccc([N+](=O)[O-])cc1NC(=O)Cc1ccccc1Cl	–	–	–	–	–
NC(=O)CSc1cn(CCNC(=O)c2cccs2)c2ccccc12	–	–	–	–	–
N/C(CC(=O)NC1CCCCC1)=N\OCC(=O)Nc1ccc(Cl)c(Cl)c1	–	–	?	–	?
CCOC(=O)c1c(NC(=O)CSc2c[nH]c3ccccc23)sc2c1CCC2	–	–	10µM[quencher]	–	?
CCCNC(=O)CN(c1cccc(F)c1)S(C)(=O)=O	–	–	–	–	–
CN(C)c1ccc(N=C/C=C2/N(C)c3ccccc3C2(C)C)cc1	–	3.2µM	?	–	?
O=C(Nc1ccc(Cl)cc1)NC1CCCc2ccccc21 (stereo unspecified)	–	–	–	–	–
Cc1cc(C)cc(-n2c(C)cc(C=C(C#N)C#N)c2C)c1	–	?	–	–	–
O=C(N/N=C1/C[C@@H](O)[C@@H](O)[C@@H]2[C@@H]3C(=O)N(Cc4ccccc4)C(=O)[C@H]3CC[C@H]12)OCc1ccccc1	–[11.2 µM]	–[11.5 µM]	–[11.6 µM]	–[11.2 µM]	–[11.6 µM]
O=C(Nc1ccc(OCC(F)(F)C(F)F)c(C(F)(F)F)c1)c1ccccc1O	–	?	?	–	25µM
CC(=O)O[C@@H]1[C@@H](O)CN[C@@H]1Cc1ccccc1	–	·	·	–	·
CC(=O)OC[C@@H]1O[C@@H](O/N=C2/C[C@@H](O)[C@@H](O)[C@@H]3[C@@H]4C(=O)N(Cc5ccccc5)C(=O)[C@H]4CC[C@H]23)[C@H](OC(C)=O)[C@H](OC(C)=O)[C@@H]1OC(C)=O	–[11.2 µM]	–[11.5 µM]	–[11.6 µM]	–[11.2 µM]	–[11.6 µM]
O=C1/C(=C/C=C/c2ccco2)SC(=S)N1NS(=O)(=O)c1ccccc1	–	·	?	–	16µM
C=CCSc1nc2sc3c(c2c(=O)n1CC)CCc1ccccc1-3	–	11µM	–	–	16µM
CCc1ccc2oc(-c3ccc(OC)cc3)cc(=Nc3c(C)n(C)n(-c4ccccc4)c3=O)c2c1	–	11µM	–	–	–
CCC(=O)N/N=C/c1ccc(-c2ccc([N+](=O)[O-])cc2)o1	–	7.9µM	–	–	–
O=C(CCS(=O)(=O)c1ccccc1)Nc1ccccc1F	–	–	–	–	–
N#C/C(=C\c1ccc(N2CCOCC2)o1)C(=O)NC1CCCCC1	–	?	–	–	–
SMILES	TR SRC2 fluor cs	Tau fibril ThT	Tau fluor cs	TRb SRC2 PPI	Tau FP inhib
O=C(CSc1nc2ccccc2c(=O)n1-c1ccc(F)cc1F)c1c[nH]c2ccccc12	–	?	?	–	28µM
Cc1cccc(C(=O)Oc2ccccc2/C=N/Nc2ccc([N+](=O)[O-])cc2)c1	–	?	4µM[quencher]	–	–
Cc1c(NC(=O)/C(C#N)=C/c2ccc(-c3ccc(Cl)c(Cl)c3)o2)c(=O)n(-c2ccccc2)n1C	–	15.8µM	–	–	–
NC(=O)C1CCN(C2=C(NS(=O)(=O)c3ccccc3)C(=O)c3ccccc3C2=O)CC1	–	?	–	–	–
Cc1nc(NCc2ccco2)c2c(C)c(C)sc2n1	–	–	–	–	–
C=CCOc1ccccc1CNc1ccc2c(c1)OCCO2	–	17.8µM	?	–	–
CCCOC(=O)c1ccc(NC(=O)/C=C/c2cccs2)cc1	–	–	14µM[quencher]	–	?
Cc1cc(Nc2ccc(Cl)cc2)nc(NCc2ccccc2)n1	–	–	17.8µM[quencher]	–	?
COc1ccccc1NS(=O)(=O)c1cc(NC(=S)Nc2cc(C)cc(C)c2)ccc1Cl	?	–	32µM[quencher]	–	?
O=C(/C=C/c1ccco1)Nc1ccc(Cl)c(-c2nc3cc(Cl)ccc3o2)c1	–	–	?	–	?
COc1ccc(-c2nc3c(c4c2C[C@H](c2ccccc2)OC4)CN(S(=O)(=O)c2ccc(C)cc2)CC3)c(C)c1	–[11.2 µM]	–[11.5 µM]	–[11.6 µM]	–[11.2 µM]	–[11.6 µM]
CCOC(=O)C1=C(C)N(c2ccc(C)cc2)C(=O)/C1=C\c1ccc(O)c(OC)c1	–	25µM	?	–	?
COc1cccc(-c2cnc(NCc3ccccc3Cl)n2C)c1	–	?	?	–	–
CNc1ccc(Br)cc(C(=O)/C=C/c2cc(OC)ccc2OC)c1=O	–	10µM	?	–	?
Oc1nc(Nc2ccc(Cl)cc2Cl)sc1/C=C1\C=Nc2ccccc21	–	8.9µM	?	–	–
O=[N+]([O-])c1ccc(C2Nc3cccc4cccc(c34)N2)cc1	–	14µM	13µM[quencher]	–	?
COc1cccc(NC(=S)/C(=C(\[O-])c2cc(C)n(-c3ccccc3F)c2C)[n+]2ccc(N(C)C)cc2)c1	–	?	–	–	–
CCN(CC)c1ccc(C(=O)Nc2ccccc2)cc1[N+](=O)[O-]	–	16µM	?	–	–
Cc1cc(C)c2nc(NNC(=O)c3ccc(S(=O)(=O)N4CCCCC4)cc3)sc2c1	–	22µM	?	–	?
COC(=O)C1=C(O)/C(=C\c2cc(C)n(-c3ccccc3F)c2C)N=C1C	–	?	–	–	–
CCCCC/C=C\C/C=C\C/C=C\C/C=C\CCCC(=O)C(F)(F)F	–	?	–	–	?
Clc1ccc2c(c1)-n1cc(-c3ccccc3)nc1CO2	11µM[quencher]	?	–	–	–
CC(Sc1nnc(NC2CCCCC2)s1)C(=O)Nc1ccc2c(c1)C(=O)c1ccccc1C2=O (stereo unspecified)	–	?	15.8µM[quencher]	–	–
O=C(Nc1cccc(-c2cnc3ccccc3n2)c1)c1ccccc1	–	–	–	–	–
CS(=O)(=O)c1ccc2nc(NC(=O)c3ccc(NS(=O)(=O)c4ccc(F)c(F)c4)cc3)sc2c1	–	·	?	–	?
COc1ccc(N2CC(NC(=O)c3ccc(S(=O)(=O)N4CCOCC4)cc3)CC2=O)cc1 (stereo unspecified)	–	–	–	–	?
COc1cccc(NC(=O)CSc2nc3ccsc3c(=O)n2-c2ccc(C(=O)O)cc2)c1	–	–	–	–	–
COc1cc([C@@H]2c3cc4c(cc3C(OC3OC5COC(C)OC5C(O)C3O)C3COC(=O)[C@@H]32)OCO4)cc(OC)c1O (stereo partly specified)	–	–	–	–	–
Nc1cc2nsnc2cc1Br	–	8.9µM	?	?	?
C=COCCn1c(=N)n(CCC)c2ccccc21	–	–	?	–	28µM

High-throughput results (PubChem BioAssay)
